# Assay outcomes deposited in PubChem BioAssay by several laboratories.
# Shown are actives, neighbours in structure and some others; about 2.4% of the full set was active somewhere.
# WT yeast gro inh: growth inhibition of WT strain, primary screen, mitochondrial fusion inhibitor project, WT and mutant strains, chemical genetic. mitochondrial fusion phenotypic screen. inhibition, % at 10 µM. 190,000 compounds, 2.1% hits; in the data active means inhibition above about 58%; tested in S. cerevisiae
# DTT redox prof: compounds producing H2O2 with reducing agent – biochemical, NIH compound library profiling, artefact control for MLSCN library redox annotation, primary screen. 200,000 compounds, 0.03% hits. DTT-dependent redox cycling H2O2, phenol red/HRP absorbance; 100% = 100 µM peroxide control, 0% = buffer. AID 878, 2007. activation, % at 10 µM;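 active means activation of at least 50% relative to the plate's high and low controls in the primary single-dose screen; inactive means activation below 50%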;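 further: compound incubated with DTT at 0.8 mM final as the reducing agent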
# PERK inh: block of dimerizer-induced PERK translation repression, primary screen, PERK inhibitor project, CHO PERK-DD cells, SEAP luminescence, HTS; CHO PERK-DD fusion, SEAP luminescence translation reporter; inhibition, % at 5.6 µM; 220,000 compounds, 0.17% hits; Eukaryotic translation initiation factor 2-alpha kinase 3 (Homo sapiens), Q9NZJ5; AID 1416, 2008;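 active means inhibition above the mean inhibition of all tested compounds plus 3 SD, set separately per screening campaign, cut at about 2.9% in these data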;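 further: PERK kinase domain activated by AP20187 dimerizer at 100 nM; 0% = DMSO with dimerizer and 100% = rapamycin at 8.4 µM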
# zVAD death inh: inhibitors of zVAD-triggered necroptosis, primary screen, L929 cells; L929 zVAD necroptosis rescue, ATP luminescence, 24 h; with zVAD 60 µM; viability rescue, % at 10 µM; AID 1377, 2008; 220,000 compounds, 0.38% hits;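 active means activation, scaled between plate controls, above about 75%, limit read from the data; inactive means activation under that limit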;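 further: 0% = zVAD with DMSO and 100% = DMSO alone without zVAD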
# PKD1 inh: inhibitors of human PKD1 kinase, biochemical, fluorescence polarization; 200,000 compounds, 0.056% hits; PKD1 kinase fluorescence polarization assay; inhibition, % (test concentration not listed); Serine/threonine-protein kinase D1 (Homo sapiens), Q15139; in the data active means inhibition above about 50%
# TNF necrop inh: inhibitors of TNF-alpha triggered necroptosis, primary screen, cell-based, Jurkat FADD-/-, single concentration; Jurkat FADD-/- TNF necroptosis rescue, ATP luminescence, 24 h; 0 = TNF only, 100 = no-TNF cells; activation (protection from cell death), % at 10 µM; 220,000 compounds, 0.068% hits; AID 463075, 2010;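 active means activation, meaning protection from cell death, of at least 50% relative to plate controls; inactive means activation below 50%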;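 further: necroptosis triggered by 40 ng/mL TNF-alpha added together with compound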
# Starred values were filed as active, the others as inactive; x = no result given.
SMILES,WT yeast gro inh,DTT redox prof,PERK inh,zVAD death inh,PKD1 inh,TNF necrop inh
Fc1ccc(C(c2ccc(F)cc2)N2CCN(C/C=C/c3ccccc3)CC2)cc1,82*,2,0,2,0,1
O=C(O)c1ccccc1N/N=C\c1ccnc2ccccc12,10,-4,1,0,6,-3
CCc1nnc(NC(=O)c2ccc(Cl)c(S(=O)(=O)N3CCc4ccccc4C3)c2)s1,-2,0,0,1,-3,1
CCn1c(C)cs/c1=N\C(=S)Nc1ccccc1C,62*,-1,1,0,-8,1
Cc1nc(-c2ccccc2)sc1-c1ccnn1C,19,-1,1,1,8,-1
C/C(N)=C(/C#N)C(=O)CSc1nnc(NC(C)C)s1,26,0,1,1,0,0
CC1=NOC(=O)/C1=C\c1ccc(-c2ccccc2Br)o1,72*,0,1,2,2,-4
COc1cccc(-c2cc3nc4c(c(N5CCC6(CC5)OCCO6)n3n2)CCC4)c1,65*,0,0,3,2,-1
O=C(Nc1ccccc1)C1=C[C@@H](c2ccc(C(F)(F)F)cc2)C[C@@H](OCc2ccc(CO)cc2)O1,63*,0,0,6,11,6
CC1=CC(C)(C)N(C(=O)c2ccccc2)c2ccc(C)cc21,-1,1,0,1,-9,0
COc1ccc(-n2c(C)nc3sc4c(c3c2=O)CCC4)cc1,1,0,0,23,-6,93*
CCc1ccc(NC(=S)NC2CCN(Cc3ccccc3)CC2)cc1,23,0,-1,0,-9,-5
c1ccc2sc(NC3=NCN(CC4CCCO4)CN3)nc2c1 (stereo not drawn),-9,0,0,2,-7,3
Cc1oc2ccc(OC(=O)c3cccs3)cc2c1C(=O)OC(C)C,71*,1,0,x,-3,1
COc1cc(/C=N/NC(=Nc2ccc(C)cc2)c2nc3ccccc3s2)ccc1O,75*,0,-1,0,2,-1
CCN1C/C(=C\c2cccc([N+](=O)[O-])c2)C(=O)/C(=C/c2cccc([N+](=O)[O-])c2)C1,65*,0,0,1,-16,19
Cc1cc(NCc2ccccc2)nc(-c2ccccc2O)n1,62*,-1,-1,12,-4,2
OCCN(CCO)CC(O)COc1ccc(Br)cc1 (stereo not drawn),x,x,1,0,x,4
CSCCC(NS(=O)(=O)/C=C/c1ccccc1)C(=O)NCCc1ccc(S(N)(=O)=O)cc1 (stereo not drawn),x,x,1,1,x,0
CSc1ccccc1NC(=O)c1ccccc1N(Cc1ccccc1)S(C)(=O)=O,10,2,1,0,-7,-1
O=C(Nc1nccs1)c1ccccc1[N+](=O)[O-],-3,0,0,1,-4,1
Cc1c(-c2cccs2)[n+](=O)c2c(n1[O-])CCCCC2,58*,0,0,1,-3,0
Cc1cccc(N2C(=O)CC(N3CCN(c4ccccc4)CC3)C2=O)c1 (stereo not drawn),0,0,0,0,10,0
CCCN(CCC)C(=O)Nc1cc(Cl)ccc1OC,x,x,-1,1,x,2
CC1=CN2C(=N)/C(=C/c3ccc(Sc4ccc(C)cc4)o3)C(=O)N=C2S1,77*,0,1,1,2,2
O=C(CSCC(=O)Nc1nc(-c2ccc3c(c2)OCO3)cs1)Nc1nccs1,4,0,0,2,-6,0
N#CC1=C(SCC(=O)Nc2nccs2)NC(=O)CC1c1ccccc1 (stereo not drawn),13,-1,-1,82*,-4,75*
